Laboratory results: PubChem BioAssay
Several values for one entry are separate records, joined by “and”; a condition that tells them apart may be missing. Equal values may be shown once.

Test system: XIP peptide (Xip251-270) binding
Test: small-molecule binders of XIP peptide, primary screen, biochemical, small-molecule microarray, fluorescence 635/667 nm, 0.1 µg/mL protein (AID 1182)
Conditions: fluorescent protein binding, 635 nm, higher = more signal, called active from +8 up or from −8 down

Composite z-score, inactive:
C=CCN(CCCC)C(=O)C1N(CCOCCO)C(=O)C2C(C(=O)O)C3C=CC21O3 (stereo not given) 0.175 and 0.306
C=CCN(C(=O)C1N(C(C)(C)CO)C(=O)C2C(C(=O)O)C3C=CC21O3)C(C)(C)C (stereo not given) -0.651 and 0.11
C=CCN(C(=O)C1N(CCOCCO)C(=O)C2C(C(=O)O)C3C=CC21O3)c1ccc(OC)cc1 (stereo not given) -0.675 and -0.315
O=C1NC(=O)C2C1C=CC(C(O)c1ccc([N+](=O)[O-])cc1)N2Nc1ccc(Cl)cc1Cl (stereo not given) 0.376 and 0.385
CCOC(=O)C[C@H]1[C@H](OC(=O)c2ccccc2-c2ccccc2)[C@@H](NC(=O)c2ccccc2)c2cc(OCCCO)ccc2N1C(=O)c1ccc2ccccc2n1 -0.196 and 0.367
COC(=O)[C@@]1(Cc2ccc(F)cc2)[C@H]2c3cc(C(=O)N4CCCC4)n(Cc4c(CO)[nH]cc(C)c4=O)c3C[C@H]2CN1C(=O)c1ccccc1 1.1 and 0.516
CC(CO)N1C(=O)[C@@H]2C3C(=O)OCCC=C[C@H]3OC23C=CCN(c2ccc4ccccc4c2)C(=O)[C@@H]13 (stereo not given in full) 0.62 and -0.143
C=CCN(C(=O)C1N(C(C)(C)CO)C(=O)C2C(C(=O)O)C3C=CC21O3)c1ccc(OC)cc1 (stereo not given) 0.382 and -0.0838
C=CCN(C(=O)C(c1cccs1)N(C(=O)/C=C\C(=O)O)c1ccc(CCO)cc1)C(C)(C)C (stereo not given) 0.356 and 1.08
C=C[C@@H](OC)[C@H](O)c1ccc(OC)c(O)c1 0.263 and -0.18
C=CCN(CCCCC)C(=O)C(c1cccs1)N(C(=O)/C=C\C(=O)O)c1ccc(CCO)cc1 (stereo not given) -0.141 and 0.737
C=CCN(C(=O)C(c1cccs1)N(C(=O)/C=C\C(=O)O)c1c(Cl)cccc1CO)c1ccc(OC)cc1 (stereo not given) 0.861 and 0.113
C=C[C@H](OC)[C@@H](O)c1ccc(OCCO)cc1 0.632 and -0.235
C=CCN(C(=O)C1N(c2c(Cl)cccc2CO)C(=O)C2C(C(=O)O)C3C=CC21O3)c1ccc(OC)cc1 (stereo not given) -0.241 and -0.23
C#CCN1C(/C=C/c2ccccc2)C(=O)OC[C@H]1c1ccccc1 (stereo not given in full) -0.538 and 0.237
C=C[C@H](C)[C@H](O)c1ccc(O)c2ccccc12 -0.389 and -0.742
C=CCN(C(=O)C1N(CCOCCO)C(=O)C2C(C(=O)O)C3C=CC21O3)C(C)(C)C (stereo not given) -0.348 and -0.346
C[N+](C)(C)CCCCCCNC(=O)[C@@H]1C[C@@H]2C(=O)N[C@@H](CCCC[N+](C)(C)C)C(=O)N2[C@@H]1c1ccc(O)cc1 0.134 and 0.316
C[N+](C)(C)CCCCCCNC(=O)[C@H]1C[C@H]2C(=O)N[C@@H](CCCC[N+](C)(C)C)C(=O)N2[C@H]1c1ccc(O)cc1 0.0514 and -0.283
C=CCN(CCCC)C(=O)C(c1cccs1)N(CCOCCO)C(=O)/C=C\C(=O)O (stereo not given) 0.455 and 0.476
C=CCN(CCCC)C(=O)C1N(c2ccc(CCO)cc2)C(=O)C2C(C(=O)O)C3C=CC21O3 (stereo not given) -1.72 and -1.1
C[N+](C)(C)CCCCNC(=O)[C@@H]1C[C@@H]2C(=O)N[C@@H](CCCC[N+](C)(C)C)C(=O)N2[C@@H]1c1cccc(OCCO)c1 0.785 and 1.87
C=CCN(Cc1ccccc1)C(=O)C1N(C(C)(C)CO)C(=O)C2C(C(=O)O)C3C=CC21O3 (stereo not given) 0.102 and -0.207
C=CCN(Cc1ccccc1)C(=O)C1N(CCOCCO)C(=O)C2C(C(=O)O)C3C=CC21O3 (stereo not given) 0.463 and -0.202
C=CCN(C(=O)C(c1cccs1)N(C(=O)/C=C\C(=O)O)c1ccc(CCO)cc1)c1ccc(OC)cc1 (stereo not given) -0.104 and -0.169
